Each structure is given as a SMILES string. Out of some 320,000 compounds screened, about 8,000 (2.5%) were called active. Cut-off read from the data, not from the text of the source: active = activation above about 47%; inactive = the rest. For the sample, actives were picked, then their nearest neighbours and some compounds at random.

The target in the assay is Aryl hydrocarbon receptor (Homo sapiens) (UniProt P35869). As to the kind of experiment: AHR activators, primary screen, cell-based, luminescence, luciferase reporter, human (AID 2796).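 Note: 0% = vehicle wells and 100% = reference agonist.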 Particulars: AHR-responsive luciferase reporter cells, at 5 µM, active compounds read high. A general note: A reporter such as luciferase makes a cellular process visible.
Sequence of Aryl hydrocarbon receptor (Homo sapiens) (P35869 whole entry, looked up): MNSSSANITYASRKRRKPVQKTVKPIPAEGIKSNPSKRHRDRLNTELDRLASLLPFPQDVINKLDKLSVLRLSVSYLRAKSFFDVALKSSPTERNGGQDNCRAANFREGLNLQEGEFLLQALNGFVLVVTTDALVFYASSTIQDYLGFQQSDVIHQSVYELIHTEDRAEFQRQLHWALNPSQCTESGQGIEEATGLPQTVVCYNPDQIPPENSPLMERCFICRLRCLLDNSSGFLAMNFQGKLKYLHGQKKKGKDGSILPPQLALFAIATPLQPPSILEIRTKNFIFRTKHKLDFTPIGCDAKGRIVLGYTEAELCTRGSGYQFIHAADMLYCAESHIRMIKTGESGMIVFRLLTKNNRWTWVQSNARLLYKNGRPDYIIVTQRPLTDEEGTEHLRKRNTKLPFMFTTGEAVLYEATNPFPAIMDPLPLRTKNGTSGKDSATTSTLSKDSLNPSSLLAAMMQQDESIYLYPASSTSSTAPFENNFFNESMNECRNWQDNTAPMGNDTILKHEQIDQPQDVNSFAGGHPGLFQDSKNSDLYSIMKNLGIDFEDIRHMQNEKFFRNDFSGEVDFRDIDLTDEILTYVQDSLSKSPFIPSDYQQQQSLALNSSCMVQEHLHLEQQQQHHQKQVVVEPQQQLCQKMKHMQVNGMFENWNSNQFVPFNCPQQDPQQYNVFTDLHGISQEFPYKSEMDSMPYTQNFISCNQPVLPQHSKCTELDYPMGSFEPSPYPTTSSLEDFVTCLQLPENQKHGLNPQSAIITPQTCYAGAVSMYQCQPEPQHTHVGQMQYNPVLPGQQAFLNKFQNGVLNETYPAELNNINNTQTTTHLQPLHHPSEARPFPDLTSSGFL
On to `CCC1=C/C(=C\c2ccc3c(c2)OCO3)C(=O)S1`, for which the activation was 1.47% (inactive). The value for `CC(=O)c1sc2nc(SCC(=O)N3CCCCC3)[nH]c(=O)c2c1C` was 15.1% (inactive). The value for `CN(C)C(=O)COC(=O)c1cccc(S(=O)(=O)N2CC3(C)CC2CC(C)(C)C3)c1` (stereo not drawn) was -0.48% (inactive); that for `Brc1c(CSc2nncc3ccccc23)nc2ccccn12` was 48.9% (active). For `C(=N/Nc1cc(N2CCOCC2)nc(N2CCOCC2)n1)/c1ccccc1`, the activation is -0.44% (inactive). The value for `C/C(=N\NC(=S)NC1CCCCC1)c1ccc(C)o1` was 8.26% (inactive). The value for `Cc1nc(Cl)c2oc3ccccc3c2n1` was 4.72% (inactive); that for `Cc1cc(SCC(=O)NCCN2C(=O)CSC2=O)nc2ccccc12` was 55.3% (active). For `N#Cc1cc([N+](=O)[O-])ccc1NC(=O)COC(=O)c1cnccn1` the value was 10.8% (inactive); for `O=C(Nc1ncc2c(n1)-c1ccccc1OC2)c1ccc(Cl)cc1`, 37% (inactive). Turning to `COc1ccc(-n2nc(C(=O)NCC(=O)N3CCN(c4ccccc4OC)CC3)c3ccccc3c2=O)c(OC)c1`, the activation was 3.01% (inactive). The value for `Cc1nn(Cc2ccccc2Cl)c(C)c1NC(=O)Cn1nc([N+](=O)[O-])c(Cl)c1C` was 0.37% (inactive); that for `CCc1nn(CCCC(=O)Nc2ccc(C)c(C)c2)c(=O)c2cc3occc3n12` was 4.33% (inactive); that for `O=C(Cc1ccc([N+](=O)[O-])cc1)N/N=C/c1ccco1` was 1.25% (inactive). For `Cc1ccc(NC(=O)NCC(c2cccnc2)N2CCOCC2)cc1` (stereo not drawn) the value was 3.2% (inactive); for `Cn1cccc1C(=O)NC(=O)COC(=O)Cc1coc2ccc3ccccc3c12`, 16.2% (inactive).

For `CCOc1ccc(N(CC)S(=O)(=O)c2cccc3nsnc23)cc1`, the activation was 5.33% (inactive). The value for `CC1CCN(c2ccc([N+](=O)[O-])c(SCCO)c2)CC1` was 13.1% (inactive); that for `Cc1noc(C)c1NC(=O)Nc1ccc2c(c1)C(=O)N([C@H](C)CO)C[C@H](C)[C@@H](CN(C)C(=O)Nc1ccc(C(F)(F)F)cc1)O2` was 3.05% (inactive); that for `CN(C)c1ccc(NC(=O)CN2C3CCCC2CC(NC(=O)c2ccccc2)C3)cc1` (stereo not drawn) was 7.23% (inactive).

For the compound `O=C(Nc1ccc(NC(=O)c2cccs2)cn1)c1ccco1`, the activation was -2.71% (inactive). Take `COc1ccc(CCN(C(=O)COc2ccccc2)c2nc(-c3ccccc3)cs2)cc1OC`: the activation is 23.4% (inactive). For `Cc1cc(=O)oc2cc(OCC(=O)N3CCN(c4ccc(F)cc4)CC3)c(Cl)cc12` the value was -0.42% (inactive). The value for `CCOC(=O)C1=C(COC(=O)[C@H](C)NS(=O)(=O)c2ccccc2F)NC(=O)NC1C` (stereo partly drawn) was -0.94% (inactive); that for `CCOC(=O)C1(CCOc2ccccc2)CCN(Cc2cc(OC)cc(OC)c2)CC1` was 7.35% (inactive).

Take `Cn1c(=O)c2c(SCC(=O)N3CCOCC3)nc(C3CC3)nc2n(C)c1=O`: the activation was 7.71% (inactive).

`CN=c1scc(-c2cc(OC)ccc2OC)n1/N=C/c1c(C)[nH]c2ccccc12`: the activation was -2.76% (inactive). The value for `O=C(Nc1nnc(C2CC2)s1)c1cc(Cl)sc1Cl` was 63.3% (active); that for `Cc1ccc2nc(-c3ccncc3)cc(C(=O)Nc3ccc4c(c3)OCCO4)c2c1` was 5.93% (inactive). For `CC(=O)O[C@H]1CC[C@@]2(C)[C@@H](CC[C@@H]3[C@@H]2CC[C@]2(C)[C@@H](C(C)(C)O)C[C@@H]32)C1` the value was 1.86% (inactive); for `CCN1C(=O)/C(=C2\SC(N3CCCCC3)=NC2=O)c2ccccc21`, 22.2% (inactive); for `O=C(COc1ccc(-c2ccccc2)cc1)NN=C1CCCC1`, 52.1% (active).

Turning to `COc1cccc(C(=O)Nc2nnc(S(=O)(=O)N3CCCCC3)s2)c1`, the activation was 9.59% (inactive). The value for `COC(=O)c1ccc(C(=O)NC2CC(C)(C)Cc3c2cnn3-c2ccc(F)cc2)nc1` (stereo not drawn) was -1.69% (inactive); that for `Cc1cccc(-c2oc3ccc(-c4ccc5c(c4)OCO5)cc3c2C#Cc2cncn2C)c1` was 26.5% (inactive); that for `O=C(CSc1nccc(=O)[nH]1)Nc1ccc(N2CCOCC2)c(Cl)c1` was 0.92% (inactive).

In the case of `C/C(=N\NC(=O)c1cccc([N+](=O)[O-])c1)c1cccnc1`, the activation is 43% (inactive). Consider `N#CCCCn1c(O)c(N=NC(=O)C(O)c2ccccc2)c2ccccc21` (stereo not drawn), for which the activation was 6.74% (inactive). Consider `CSc1ccc(C#N)cc1NC(=O)c1ccc(Cl)cc1`, for which the activation is 96.9% (active). The value for `CNc1ccc([N+](=O)[O-])cc1C(=O)O` was -2.24% (inactive); that for `Cc1c(C(=O)NC(=S)NCc2cccnc2)oc2ccccc12` was 6.27% (inactive); that for `COc1ccccc1-c1nnc(SCC(=O)N2CC(C)CC(C)C2)o1` (stereo not drawn) was 29% (inactive). The value for `O=C(O)c1cc(S(=O)(=O)NC2CCCc3ccccc32)ccc1O` (stereo not drawn) was -0.8% (inactive). The value for `Cc1cccc(NC(=O)/C=C/c2ccc3c(c2)OCO3)n1` was -3.06% (inactive); that for `CC1CCCCC12NC(=O)N(CC(=O)Nc1ccc(S(=O)(=O)Nc3ncccn3)cc1)C2=O` (stereo not drawn) was 0.23% (inactive). `COc1ccc(C(=O)Nc2ncc3c(n2)-c2ccccc2CC3)cc1`: the activation is 103% (active). Take `CN1CCN(C(=O)c2cnn(-c3ccccc3)c2NC(=O)c2ccc([N+](=O)[O-])cc2)CC1`: the activation is 4.36% (inactive). Take `Cn1nnnc1SCC(=O)Nc1sccc1C(N)=O`: the activation was -1.01% (inactive). For `Cc1occc1C(=O)Nc1cccc(S(=O)(=O)N2CCOCC2)c1` the value was 3.12% (inactive); for `Cc1c(C(=O)NCC(c2ccco2)N2CCCC2)oc2ccc(Cl)cc12` (stereo not drawn), 91.5% (active); for `COc1ccc(/C=N/Nc2cc(N3CCOCC3)nc(C)n2)c(OC)c1`, 69.5% (active). Regarding `c1ccc2c(CNn3cnnc3)cccc2c1`, the activation was 0.98% (inactive). The value for `CCOc1cc(-c2cc(-c3ccc(NC(C)=O)cc3)nc(N)c2C#N)ccc1O` was 8.37% (inactive); that for `CCOc1ccc(OCc2cccc(C(=O)N(CC)CC)c2)cc1` was -5.06% (inactive); that for `CC(C)N1C(=S)SC(C)(C)C1n1oc(=O)n(-c2ccc(Cl)c(Cl)c2)c1=O` (stereo not drawn) was 7.15% (inactive). For `O=[N+]([O-])c1ccc2c(c1)Nc1nc3ccccc3nc1N2`, the activation is 36.9% (inactive).

For the compound `O=C(Cc1nc2ccccc2[nH]c1=O)c1ccc(Cl)cc1`, the activation was 57.9% (active). For `CCOC(=O)c1cc(NC(=O)c2cccnc2)ccn1` the value was 4.05% (inactive); for `Cc1cccc(NC(=S)Nc2ccc(Cl)c(Cl)c2)c1`, 2.86% (inactive); for `CCOCC(=O)Nc1cc(OC)c(Cl)cc1OC`, 19.9% (inactive). The value for `CCCCOc1ccc(C(=O)NCC(=O)OCC(=O)N2CCN(S(=O)(=O)c3ccc(C)cc3C)CC2)cc1` was 0.36% (inactive); that for `NS(=O)(=O)c1ccc(N=Cc2ccc(Br)s2)cc1` was 3.54% (inactive); that for `Clc1ccc(-c2csc(-c3ccncc3)n2)cc1` was 63.4% (active). For `COc1ccc2ccccc2c1/C=N/NC(=O)c1cc(C)[nH]n1` the value was 39% (inactive).

Regarding `CCOc1cc(/C=N/O)ccc1OCc1ccccc1F`, the activation was 50.4% (active). Turning to `Nc1ccn(C2CC(O)C(CO)O2)c(=O)n1` (stereo not drawn), the activation was -4.38% (inactive).

Turning to `CCc1cc2c(=O)c(-c3ccc(F)cc3)c(C(F)(F)F)oc2cc1OCC(=O)O`, the activation is 8.09% (inactive). For `CN(CC(=O)Nc1ccc(F)cc1)CC(=O)N1CCCCC1` the value was 3.11% (inactive); for `Cc1ccc(C2Nc3cccc4cccc(c34)N2)cc1`, 30.3% (inactive).

`CCCCNC(=S)N/N=C1\CCCCc2ccccc21`: the activation is 13.7% (inactive).

Turning to `COc1ccc(Nc2cc(Sc3ccc(OC)cc3)ncn2)cc1`, the activation was 54% (active).

For the compound `COc1ccc2sc(-c3ccc(N(C)C)cc3)c(C#CCO)c2c1`, the activation is 64.8% (active). For the compound `Cc1ncoc1C(=O)NCCC(c1ccccc1)c1ccccc1`, the activation was 2.07% (inactive). The value for `O=C(CCCOc1ccccc1)NCc1ccco1` was 1.62% (inactive). For `CCNCCC(=O)N1c2ccccc2Sc2ccc(NC(=O)OCC)cc21` the value was 12.7% (inactive); for `O=C(CCc1ccc(S(=O)(=O)N2CCOCC2)cc1)OCC(=O)c1ccc(Br)cc1`, 2.27% (inactive).

For `COc1cc(SC#N)ccc1N=Cc1c(C)[nH]n(-c2ccc(C)cc2)c1=O`, the activation was 71.7% (active). For `CC(=O)Nc1cccc(-c2csc(Nc3cccc(C)n3)n2)c1` the value was 61.1% (active); for `O=C(NCc1ccco1)c1nc2ncccn2n1`, -0.33% (inactive); for `O=C(c1cc(C(=O)N2CCN(c3ccc(F)cc3)CC2)cc([N+](=O)[O-])c1)N1CCN(c2ccc(F)cc2)CC1`, 3.86% (inactive). The value for `COc1ccc(CCNC(=O)C(=O)NCC2OCCN2S(=O)(=O)c2cccs2)cc1OC` (stereo not drawn) was -2.65% (inactive). For `Cc1cc(/C=C(/C#N)C(=O)Nc2ccc(Cl)cc2)c(C)n1-c1cccnc1` the value was 76% (active); for `COc1ccc(OC)c(-n2cc3c(=O)n(C)c(=O)n(C)c3c2)c1`, 64.9% (active); for `O=C1c2ccccc2C(=O)C1c1ccccc1F`, 1.57% (inactive).

Regarding `CCOC(=O)N1CCC(NC(=O)CCc2cn(C)c3ccccc23)CC1`, the activation is -3.32% (inactive). As for `COc1ccc(N(CC(=O)NC2CCCCC2)C(=O)CNC(=O)c2ccco2)c(OC)c1`, the activation was 0.47% (inactive). For `C=CCn1cc(C(=O)NCc2ccc(Cl)cc2)c(=O)c2cc(S(=O)(=O)N(CC)CC)ccc21` the value was 11.3% (inactive).

For the compound `N#C/C(=C\c1cccnc1)C(=O)Nc1ccc(SC(F)F)cc1`, the activation is 3.63% (inactive). The value for `O=C(CC1C(=O)NCCN1Cc1ccc(-c2ccccc2)cc1)NCc1ccncc1` (stereo not drawn) was 0.69% (inactive); that for `COc1cc(Cl)ccc1OCc1cc(C(=O)N2CC[C@@H]3CCCC[C@H]3C2)no1` was 6.28% (inactive). `CC(=O)N1c2ccc(S(=O)(=O)N3CCCC(C(=O)Nc4ccc(C)cc4C)C3)cc2CC1C` (stereo not drawn): the activation was 0.6% (inactive).

`CCN1CCCC1CNC(=O)c1cc2c(=O)n(C)c3ccccc3c2n1C` (stereo not drawn): the activation was 3.13% (inactive).

Turning to `COc1cc(OC)c(C(=O)Nc2ccc(N(C)C)cc2)cc1OC`, the activation was -7.49% (inactive). The value for `O=C(COC(=O)c1ccc[nH]c1=O)Nc1ccc2c(c1)OC(F)(F)O2` was 0.45% (inactive). The value for `C/C(=N\NC(=O)C(N)=O)c1ccc2c(c1)OCCO2` was 3.27% (inactive); that for `COc1ccccc1CCNC(=O)CN1C(=O)NC2(CCCC2)C1=O` was -2.06% (inactive). For `CC1CCN(C(=S)c2cccc([N+](=O)[O-])c2)CC1` the value was -3.58% (inactive); for `C/C(=N/NC(=O)c1ccc(Br)o1)c1ccc(C)o1`, 52.7% (active).

For the origin of these results see PubChem BioAssay AID2796 (The Scripps Research Institute Molecular Screening Center, 2010).
